Screening data as filed in PubChem BioAssay.
An excerpt weighted towards active compounds, which were near 19% of everything screened.
HT1080 IDH1KD tx – kills HT-1080 cells with IDH1 knockdown; HT-1080 IDH1 knockdown viability, ATP luminescence, 48 h; Potency, µM (series often up to 46.1 µM), without a hit: top-dose activity, negative = toxicity, hits mostly cytotoxic; 2% of 360,000 active; AID 686971;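 also: potency is read from the fitted curve at half-maximal effect; 0% = DMSO wells and -100% = cell-free medium wells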
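Viability of IDH1-knockdown HT-1080 fibrosarcoma cells was assessed by CellTiter-Glo after 48 h at 37 °C with titrated compound; concentration-effect curves were classified by fit quality and response size.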
DT40 TDP1 CPT – growth inhibition of DT40 Tdp1-/-;hTDP1 cells with camptothecin (screen for TDP1 inhibitors); chicken DT40 Tdp1-/-;hTDP1 cells + 20 nM CPT, ATP luminescence, 48 h; Potency, µM (titrated, usually from 46.2 µM), for inactives: at the highest dose activity change, negative = growth inhibition, usual class: inhibitors; 12% of 420,000 active; AID 686979; also: potency is read from the fitted curve at half-maximal effect; nearly all actives have a fitted effect of over 55% in size
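Cell growth measured by CellTiter-Glo luminescence after a minimum 48 h, 37 C compound exposure with 20 nM CPT in Tdp1-knockout DT40 cells stably expressing hTDP1, seeded 400/well; qHTS titration format.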
IL1B secr inh – inhibitors of inflammasome signaling (IL-1 beta secretion) | THP-1 LPS/ATP IL-1B secretion, AlphaLISA, 16 h; hits give low values | activity change, % at 57.5 µM | 4.7% of 360,000 active; in the data active = activity change below about -50%; inconclusive = mostly about -30% to -49%
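THP-1 cells pretreated 1 hr with compounds (up to 57.5 uM final), then stimulated with LPS (250 ng/mL final) plus ATP (1.25 mM final); secreted IL-1B measured by AlphaLISA after 16 hr, decreased signal indicating inhibition.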
HT1080NT lethal – kills 2HG-producing HT-1080-NT fibrosarcoma cells. HT-1080-NT fibrosarcoma viability, CellTiter-Glo ATP luminescence, 48 h. Potency, µM (doses to about 46.1 µM), without a hit: at the top dose activity, negative = less viability, hits mostly cytotoxic. 1.6% of 360,000 active;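 also: NT is the 2HG producing partner of a matched IDH1 knockdown line; potency is read from the fitted curve at half-maximal effect; 0% = DMSO-treated cells and -100% = media-only wells without cells; nearly all actives have a fitted effect of over 55% in size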
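Fibrosarcoma NT cells, 750 per well in 5% FBS RPMI, were exposed to compound for 48 hours. Viability: CellTiter-Glo luminescence.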
TDP1 cell noCPT – qHTS for Inhibitors of human tyrosyl-DNA phosphodiesterase 1 (TDP1): qHTS in cells in absence of CPT. DT40 Tdp1-/- hTDP1 cells, no CPT, ATP luminescence, 48 h. 15% of 420,000 active. Potency, µM (titrated, usually from 46.2 µM), for the others: at the top dose activity change, negative = growth inhibition, most hits filed as inhibitors; also: potency is read from the fitted curve at half-maximal effect; nearly all actives have a fitted effect of over 55% in size
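DT40 Tdp1-/-;hTDP1 cells, no CPT (DMSO vehicle only), 400 cells/well; compounds pin-transferred; ≥48 hr, 37 °C; CellTiter-Glo 30 min RT dark, luminescence read.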
The depositor's hits bear a star; ! = not confirmed by another sample; [ ] = remark or other dose. Unless noted, calls follow the shape of the dose curve; as a rule, active = well fitted curve in the direction sought with a large enough effect; inconclusive = small, poorly fitted or top-dose-only effect, or another doubt; inactive = no such curve, though single readings can be large; an effect the other way counts as inactive or inconclusive. Unless noted, % is scaled to controls: 0 for no effect and ±100 for the full control effect.

O=C(CCC1N=C2c3ccccc3N=C(SCc3cccc(Cl)c3)N2C1=O)NCc1cccs1 (centres undefined) was read as DT40 TDP1 CPT 11.6µM* and TDP1 cell noCPT 20.6µM*.
CCOC(CNC(=O)c1ccc(N2CCc3ccccc32)c([N+](=O)[O-])c1)OCC was read as HT1080 IDH1KD tx -0.5%, DT40 TDP1 CPT 20.6µM*, IL1B secr inh -18.7, HT1080NT lethal -1.1% and TDP1 cell noCPT 18.4µM*.
For O=C(NCc1cccc(Cl)c1)c1ccc2c(Cl)c3c(nc2c1)CCCC3 the results were DT40 TDP1 CPT inconclusive and TDP1 cell noCPT 14.6µM*.
`CCOc1ccc(CCNC(=O)c2nn(C)c3c2CS(=O)(=O)c2ccccc2-3)cc1OCC` gave HT1080 IDH1KD tx -0.4%, DT40 TDP1 CPT 23.1µM*, IL1B secr inh inconclusive, HT1080NT lethal 10.8% and TDP1 cell noCPT inconclusive.
Screening COc1ccc(NC(=O)C(=O)Nc2ccc3nc4n(c(=O)c3c2)CCCCC4)c(OC)c1 returned DT40 TDP1 CPT -6.9% and TDP1 cell noCPT -6.9%.
Screening Cc1c(C(=O)c2no[n+]([O-])c2C(=O)c2cnn(C)c2C)cnn1C returned HT1080 IDH1KD tx inconclusive, DT40 TDP1 CPT 2.59µM*, IL1B secr inh 11.7, HT1080NT lethal inconclusive and TDP1 cell noCPT 3.66µM*.
c1ccc(-c2csc3ncnc(-n4cnc5ccccc54)c23)cc1 was read as HT1080 IDH1KD tx -17.6%, DT40 TDP1 CPT inconclusive, IL1B secr inh -11.5, HT1080NT lethal -16.3% and TDP1 cell noCPT inconclusive.
`C=CCOc1ccc(C2C(C(=O)c3ccco3)=C(O)C(=O)N2c2nnc(C)s2)cc1` (centres undefined) gave HT1080 IDH1KD tx -8.8%, DT40 TDP1 CPT inconclusive, IL1B secr inh 9.0, HT1080NT lethal 22.3% and TDP1 cell noCPT inconclusive.
`COc1ccccc1NS(=O)(=O)c1cccc(C(=O)N/N=C/c2ccc3c(c2)OCCO3)c1` gave HT1080 IDH1KD tx 1.7%, DT40 TDP1 CPT -5.4%, IL1B secr inh -16.4, HT1080NT lethal 8.0% and TDP1 cell noCPT -19.5%.
Cc1c(Cl)cccc1NC(=O)N1CCC(CN2CCCC2)CC1 was read as DT40 TDP1 CPT 4.3% and TDP1 cell noCPT -15.6%.
For CC1(C)C=Cc2cc3ccc(=O)oc3cc2O1 the results were HT1080 IDH1KD tx -9.6%, DT40 TDP1 CPT 14.6µM*!, IL1B secr inh -10.2, HT1080NT lethal inconclusive and TDP1 cell noCPT 8.2µM*!.
Screening CC(C)OC(=O)c1cc(C(=O)c2cc(F)ccc2O)coc1=N returned HT1080 IDH1KD tx -1.7%, DT40 TDP1 CPT -21.9%, IL1B secr inh 15.5, HT1080NT lethal -3.1% and TDP1 cell noCPT -16.4%.
For CC(=O)c1c(C)[nH]c(C(=O)COC(=O)C2(C)CC2(Cl)Cl)c1C (centres undefined) the results were HT1080 IDH1KD tx -0.6%, DT40 TDP1 CPT 18.4µM*, IL1B secr inh 0.0, HT1080NT lethal -5.4% and TDP1 cell noCPT 20.6µM*.
For CCOC(=O)C1(CC2CCCCO2)CCN(Cc2cn[nH]c2-c2cccc(F)c2)CC1 (centres undefined) the results were HT1080 IDH1KD tx -0.7%, DT40 TDP1 CPT 16.4µM*, IL1B secr inh 21.8, HT1080NT lethal 1.4% and TDP1 cell noCPT 10.3µM*.
COc1ccc(CNC(=O)c2ccc3c(=O)n(-c4ccccc4)c(=O)[nH]c3c2)cc1 was read as HT1080 IDH1KD tx 15.7%, DT40 TDP1 CPT 7.7%, IL1B secr inh 14.0, HT1080NT lethal 26.6% and TDP1 cell noCPT -6.9%.
`COc1cc(=O)n2c(c1C(=O)N1CCc3ccccc3C1)CCN(Cc1ccc(CO)o1)CC2` gave DT40 TDP1 CPT 11.7% and TDP1 cell noCPT -5.7%.
COC(=O)[C@@H]1C[C@H](NC(=O)c2cc(C(F)(F)F)ccc2Cl)CN1Cc1cccc(O)c1 was read as DT40 TDP1 CPT 2.3%[9.04 µM] and TDP1 cell noCPT -12.3%.
For CCN(C(=O)c1ccc(S(=O)(=O)N2CCCC2)cc1)C1CCS(=O)(=O)C1 (centres undefined) the results were HT1080 IDH1KD tx 2.5%, DT40 TDP1 CPT 1.8%, IL1B secr inh 14.4, HT1080NT lethal 7.6% and TDP1 cell noCPT 4.9%.
O=C(c1csnn1)N1CCC2(CCCN(c3ncccn3)C2)CC1 was read as DT40 TDP1 CPT 9.6% and TDP1 cell noCPT -7.5%.
`Oc1c(Cl)cc(Cl)cc1CNc1nccs1` gave HT1080 IDH1KD tx -13.6%, DT40 TDP1 CPT -0.8%, IL1B secr inh 25.2, HT1080NT lethal -18.6% and TDP1 cell noCPT -8.6%.
Screening CCOC(=O)c1cnc2c(ccc3ccccc32)c1NCCO returned HT1080 IDH1KD tx inconclusive, DT40 TDP1 CPT inconclusive, IL1B secr inh inconclusive, HT1080NT lethal -21.7% and TDP1 cell noCPT 20.6µM*.
Screening CC(=O)Nc1nc2ccccc2n1CCOc1ccccc1 returned HT1080 IDH1KD tx -28.4%, DT40 TDP1 CPT inconclusive, IL1B secr inh 24.2, HT1080NT lethal -19.7% and TDP1 cell noCPT inconclusive.
For CCOC(=O)[C@@H]1[C@H]2COc3cc(OC)ccc3[C@@H]2N2C(=O)N(c3ccc(Br)cc3)C(=O)[C@@]12C the results were HT1080 IDH1KD tx -0.4%, DT40 TDP1 CPT inconclusive, IL1B secr inh -1.3, HT1080NT lethal 19.1% and TDP1 cell noCPT inconclusive.
`O=C(Nc1nnc(-c2cccs2)s1)C1CC1` gave HT1080 IDH1KD tx 2.5%, DT40 TDP1 CPT 17.8%, IL1B secr inh 14.1, HT1080NT lethal -13.1% and TDP1 cell noCPT -0.7%.
CN(Cc1ccccc1)C(=O)c1ccc(Nc2nc(C(N)COCc3ccccc3)cs2)nc1 (centres undefined) was read as HT1080 IDH1KD tx inconclusive, DT40 TDP1 CPT inconclusive, IL1B secr inh inconclusive, HT1080NT lethal 23.1µM* and TDP1 cell noCPT inconclusive.
For C=CCN1CCc2cc(O)c(O)cc2[C@H](c2ccccc2)C1 the results were DT40 TDP1 CPT inconclusive and TDP1 cell noCPT 26.6µM*.
For COc1ccc2ccccc2c1-c1csc(N)n1 the results were HT1080 IDH1KD tx 8.4%, DT40 TDP1 CPT -1.9%, IL1B secr inh -12.8, HT1080NT lethal -2.8% and TDP1 cell noCPT -8.6%.
For OC[C@@H]1CN(Cc2ccc(F)cc2)C[C@H](n2cnc3c(NC4CC4)ncnc32)O1 the results were HT1080 IDH1KD tx 26.6%, DT40 TDP1 CPT inconclusive, IL1B secr inh -4.9, HT1080NT lethal 2.7% and TDP1 cell noCPT -29.7%.
For CC(C)(C)OC(=O)NCc1ccc(CNC(=O)c2[nH]cnc2C(=O)N[C@@H](Cc2ccccc2)C(=O)OC(C)(C)C)cc1 the results were HT1080 IDH1KD tx -0.6%, DT40 TDP1 CPT 18.4µM*, IL1B secr inh inconclusive, HT1080NT lethal -12.4% and TDP1 cell noCPT 20.6µM*.
